Assay results taken from PubChem BioAssay AID1159580 (chemical genetic matrix, 2015).
The whole screen tested about 5,500 compounds, of which about 2,000 (36%) were called active. About 18% were inconclusive and are not listed. No stated cut-off is given here; in the data, active means normalized growth mostly below about 0.91 (no sharp cut-off); inconclusive means no clear call, values can overlap the other calls; inactive means mostly above about 0.92. This is one part of the list.

Experiment: chemical genetic growth profiling, strain panel (AID 1159580);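 further: tested at 20 µM; growth read once vehicle control cultures reached saturation at 30 °C; 1 = growth at the plate median or of vehicle wells; lower values mean less growth of the strain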
Settings: S. cerevisiae deletion strains, growth OD
[1] = locus YAR019C, strain CDC15, hits give low values
[2] = locus YBL105C, strain PKC1, hits give low values
[3] = locus YBR135W, strain CKS1, hits give low values
[4] = locus YBR136W, strain MEC1, hits give low values
[5] = locus YBR160W, strain CDC28, hits give low values
[6] = locus YDL017W, strain CDC7, hits give low values
[7] = locus YDL028C, strain MPS1, hits give low values
[8] = locus YDL101C, strain DUN1, hits give low values
[9] = locus YDL108W, strain KIN28, hits give low values
[10] = locus YDL132W, strain cdc53, hits give low values
[11] = locus YDL214C, strain PRR2, hits give low values
[12] = locus YDR052C, strain DBF4, hits give low values
[13] = locus YDR054C, strain cdc34, hits give low values
[14] = locus YDR226W, strain ADK1, hits give low values
[15] = locus YDR477W, strain SNF1, hits give low values
[16] = locus YER123W, strain YCK3, hits give low values
[17] = locus YER133W, strain GLC7, hits give low values
[18] = locus YFL009W, strain cdc4, hits give low values
[19] = locus YFL029C, strain CAK1, hits give low values
[20] = locus YFR003C, strain YPI1, hits give low values
[21] = locus YFR019W, strain FAB1, hits give low values
[22] = locus YFR028C, strain CDC14, hits give low values
[23] = locus YGR040W, strain KSS1, hits give low values
[24] = locus YGR052W, strain FMP48, hits give low values
[25] = locus YGR092W, strain DBF2, hits give low values
[26] = locus YHR030C, strain SLT2, hits give low values
[27] = locus YHR079C, strain IRE1, hits give low values
[28] = locus YHR082C, strain KSP1, hits give low values
[29] = locus YHR205W, strain SCH9, hits give low values
[30] = locus YIL147C, strain SLN1, hits give low values
[31] = locus YJL095W, strain BCK1, hits give low values
[32] = locus YJL128C, strain PBS2, hits give low values
[33] = locus YJL157C, strain FAR1, hits give low values
[34] = locus YJR016C, strain ILV3, hits give low values
[35] = locus YJR066W, strain TOR1 (second series), hits give low values
[36] = locus YJR066W, strain TOR1, hits give low values
[37] = locus YKL048C, strain ELM1, hits give low values
[38] = locus YKL067W, strain YNK1, hits give low values
[39] = locus YKL101W, strain HSL1, hits give low values
[40] = locus YKL193C, strain SDS22, hits give low values
[41] = locus YKL203C, strain TOR2, hits give low values
[42] = locus YLR113W, strain HOG1, hits give low values
[43] = locus YLR133W, strain CKI1, hits give low values
[44] = locus YLR403W, strain SFP1, hits give low values
[45] = locus YML070W, strain DAK1, hits give low values
[46] = locus YMR001C, strain CDC5, hits give low values
[47] = locus YMR205C, strain PFK2 (second series), hits give low values
[48] = locus YMR277W, strain FCP1, hits give low values
[49] = locus YNL006W, strain LST8, hits give low values
[50] = locus YNL020C, strain ARK1, hits give low values
[51] = locus YNL161W, strain CBK1, hits give low values
[52] = locus YNL183C, strain NPR1, hits give low values
[53] = locus YNL207W, strain RIO2, hits give low values
[54] = locus YNL222W, strain SSU72, hits give low values
[55] = locus YNL307C, strain MCK1 (second series), hits give low values
[56] = locus YOL078W, strain AVO1, hits give low values
[57] = locus YOL136C, strain PFK27, hits give low values
[58] = locus YOR061W, strain CKA2, hits give low values
[59] = locus YOR119C, strain RIO1, hits give low values
[60] = locus YOR231W, strain MKK1, hits give low values
[61] = locus YOR329C, strain SCD5, hits give low values
[62] = locus YPL031C, strain PHO85, hits give low values
[63] = locus YPL153C, strain RAD53, hits give low values
[64] = locus YPL204W, strain HRR25, hits give low values
[65] = locus YPL209C, strain IPL1, hits give low values
[66] = locus YPL256C, strain CLN2, hits give low values
[67] = locus YPR025C, strain CCL1, hits give low values
[68] = locus YPR106W, strain ISR1, hits give low values
[69] = locus YPR111W, strain DBF20, hits give low values
[70] = strain NNK1, hits give low values
[71] = strain TSCII, hits give low values

Measured: normalized growth

O=C(c1ccc(Cl)cc1)N(Cc1ccccc1)Cc1cccnc1
inactive: [1] 0.994 | [2] 0.985 | [3] 0.989 | [4] 0.979 | [5] 0.986 | [6] 0.981 | [7] 0.989 | [8] 0.987 | [9] 0.98 | [10] 0.993 | [11] 0.866 | [12] 0.985 | [13] 0.987 | [14] 0.987 | [15] 0.886 | [16] 0.748 | [17] 0.868 | [18] 0.994 | [19] 0.996 | [20] 0.983 | [21] 0.801 | [22] 0.992 | [23] 0.874 | [24] 0.869 | [25] 0.865 | [26] 0.976 | [27] 0.96 | [28] 0.896 | [29] 0.918 | [30] 0.977 | [31] 0.862 | [32] 0.956 | [33] 0.845 | [34] 0.99 | [35] 0.853 | [36] 0.89 | [37] 0.965 | [38] 0.885 | [39] 0.905 | [40] 0.987 | [41] 0.944 | [42] 0.884 | [43] 0.905 | [44] 0.864 | [45] 0.859 | [46] 0.991 | [47] 0.885 | [48] 0.989 | [49] 1.01 | [50] 0.885 | [51] 0.994 | [52] 0.909 | [53] 0.986 | [54] 0.989 | [55] 0.885 | [56] 0.994 | [57] 0.877 | [58] 0.828 | [59] 0.915 | [60] 0.912 | [61] 0.991 | [62] 0.877 | [63] 0.851 | [64] 0.885 | [65] 0.988 | [66] 0.966 | [67] 0.984 | [68] 0.995 | [69] 0.998 | [70] 0.991 | [71] 0.995

O=S(=O)(c1ccc(Cl)cc1)N(Cc1cccnc1)Cc1ccc(Cl)cc1Cl
inactive: [1] 0.951 | [2] 0.966 | [3] 0.962 | [4] 0.95 | [5] 0.969 | [6] 0.968 | [7] 0.96 | [8] 0.967 | [9] 0.946 | [10] 0.929 | [11] 0.732 | [12] 0.924 | [13] 0.928 | [14] 0.938 | [18] 0.947 | [19] 0.942 | [20] 0.963 | [22] 0.94 | [25] 0.704 | [27] 0.55 | [28] 0.7 | [29] 0.583 | [30] 0.939 | [32] 0.958 | [33] 0.715 | [34] 0.949 | [37] 0.89 | [38] 0.745 | [39] 0.799 | [40] 0.941 | [43] 0.767 | [46] 0.963 | [48] 0.932 | [49] 0.959 | [50] 0.743 | [51] 0.968 | [53] 0.913 | [54] 0.961 | [55] 0.68 | [56] 0.946 | [57] 0.711 | [58] 0.787 | [60] 0.593 | [61] 0.96 | [65] 0.949 | [67] 0.952 | [68] 0.962 | [69] 0.975 | [70] 0.948 | [71] 0.927
active: [15] 0.537 | [16] 0.469 | [17] 0.57 | [21] 0.727 | [23] 0.518 | [24] 0.543 | [26] 0.465 | [31] 0.273 | [35] 0.586 | [36] 0.46 | [41] 0.408 | [42] 0.54 | [44] 0.549 | [45] 0.673 | [47] 0.713 | [52] 0.47 | [59] 0.428 | [62] 0.478 | [63] 0.42 | [64] 0.526 | [66] 0.674
